Source: PubChem BioAssay (National Center for Advancing Translational Sciences (NCATS))
HP1b chromo inh – inhibitors of HP1-beta chromodomain binding to methylated histone tails; AID 540317; Potency, µM (doses to about 114 µM), inactives show top-dose activity change, negative = inhibition, actives largely listed as inhibitors; AlphaScreen HP1-beta / biotin-H3K9me3 peptide binding; hit rate 0.56% among 390,000; P83916; also: nearly all actives have a fitted effect of over 70% in size
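AlphaScreen: HP1-beta (50 nM) preformed 30 min with biotin-H3(1-18)K9me3 peptide (50 nM) in PBS pH 7.4, 0.01% Tween-20. Compound added for 30 min at RT, then streptavidin donor/nickel chelate acceptor beads (10 ug/mL) for 30 min.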
JMJD2A Tudor inh – inhibitors of human JMJD2A Tudor domain. O75164. AlphaScreen JMJD2A-Tudor / H3K4me3 peptide binding. Potency, µM (doses to about 114 µM), for the others: at the highest dose activity change, negative = inhibition, actives largely listed as inhibitors. hit rate 4.4% among 390,000; also: % is scaled to controls: 0 for no effect and ±100 for the full control effect; nearly all actives have a fitted effect of over 50% in size
BAZ2B inh – inhibitors of human BAZ2B bromodomain | Q9UIF8 | AlphaScreen BAZ2B-H3K14Ac peptide displacement | Potency, µM (highest dose often 114 µM), for inactives: at the top dose activity change, negative = inhibition, usual class: inhibitors | hit rate 4.4% among 360,000 | AID 504333; also: % is scaled to controls: 0 for no effect and ±100 for the full control effect; nearly all actives have a fitted effect of over 60% in size
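AlphaScreen displacement of biotin-H3(5-23)K14Ac peptide (50 nM final) from BAZ2B (50 nM final) in PBS pH 7.4, 0.01% Tween-20; complex preformed 30 min RT, then compounds (top 110 uM) 30 min RT, beads 20 min dark.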
Sfp inh – inhibitors of Bacillus subtilis Sfp phosphopantetheinyl transferase; Biochemical Sfp PPTase activity, qHTS; hit rate 3.5% among 310,000; AID 1490; Potency, µM, for inactives: largest response in the series, negative = inhibition, usual class: inhibitors; Q9F4F7;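 also: the enzyme is Sfp with the accession as filed and its product quenches rhodamine fluorescence; 0% = enzyme reaction without inhibitor and -100% = no enzyme wells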
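Fluorescence-quenching assay with 15 nM Sfp, 5 uM rhodamine-CoA and 12.5 uM BHQ-2-labelled ybbR peptide in pH 7.6 Hepes/MgCl2 buffer. Enzyme was pre-incubated with compound for 15 min at room temperature. Rate was taken from the 30-min fluorescence change (525/598 nm).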
G9a block – G9a (human) methyltransferase inhibition. Q96KQ7. G9a H3K9 monomethylation, AlphaScreen, 2 h. Potency, µM (doses to about 102 µM), without a hit: top-dose activity, negative = inhibition, hits mostly inhibitors. hit rate 8.8% among 350,000; also: % is scaled to controls: 0 for no effect and ±100 for the full control effect; nearly all actives have a fitted effect of over 75% in size
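Chemiluminescent proximity detection of H3K9 monomethylation, read after 10 min bead incubation in the dark. Reaction: 20 nM G9a, 500 nM biotin-H3K9 peptide, 20 uM SAM cofactor, 2 h, room temperature, following 15 min enzyme-compound preincubation.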
The depositor's hits bear a star; [ ] = dose if it differs, or a comment. An excerpt weighted towards active compounds, which were near 12% of everything screened. Calls follow the shape of the dose curve; as a rule, active = well fitted curve in the direction sought with a large enough effect; inconclusive = small, poorly fitted or top-dose-only effect, or another doubt; inactive = no such curve, though single readings can be large; an effect the other way counts as inactive or inconclusive. Potency is read from the fitted curve at half-maximal effect.

For COc1cccc(CS(=O)(=O)c2nnnn2-c2ccccc2)c1 the results were Sfp inh 8%.
N#Cc1ccc(C(=O)NC2CCCc3ccccc32)cc1 (stereo not given) was read as HP1b chromo inh 48%, JMJD2A Tudor inh 7%, BAZ2B inh 4%, Sfp inh 2% and G9a block 50µM*.
For COc1ccc(NC(=O)c2cc(S(=O)(=O)N3CCCC(C)C3)cn2C)c(OC)c1 (stereo not given) the results were HP1b chromo inh 6%[57 µM], JMJD2A Tudor inh -35%, BAZ2B inh inconclusive and G9a block 12%[59 µM].
`COC(=O)c1cc2oc(C)cc2n1Cc1c(C)cc(C)cc1C` gave HP1b chromo inh 20%, JMJD2A Tudor inh -24%, BAZ2B inh inconclusive and G9a block 4µM*.
CCOC(=O)c1c(/N=C/C2=C(O)CC(C)(C)CC2=O)sc(C)c1C was read as HP1b chromo inh 75%, JMJD2A Tudor inh -3%, BAZ2B inh 13%, Sfp inh -2% and G9a block 28%.
For CCOC(=O)c1c(CN2CCN(c3ccccc3)CC2)oc2ccc(O)cc12 the results were HP1b chromo inh -2%, JMJD2A Tudor inh inconclusive, BAZ2B inh inconclusive, Sfp inh 4% and G9a block 40µM*.
For O=C(c1noc2c1CCc1ccccc1-2)N1CCc2ccccc2C1 the results were BAZ2B inh 21%, Sfp inh 1µM* and G9a block 3%[12.7 µM].
Screening Cc1sc(Nc2ccc([N+](=O)[O-])cc2)nc1-c1c(C)n(C)n(-c2ccccc2)c1=O returned HP1b chromo inh -17%, JMJD2A Tudor inh -27%, BAZ2B inh -1%, Sfp inh 6% and G9a block 12%[59 µM].
CCOc1ccc(N(C)C(CNS(=O)(=O)c2ccccc2)c2ccccc2)cc1 (stereo not given) was read as HP1b chromo inh inconclusive, JMJD2A Tudor inh 28µM*, BAZ2B inh 11µM* and G9a block 11µM*.
For CCN(CC)c1ccc(NS(=O)(=O)c2ccc(-c3coc(C)n3)cc2)c(C)c1 the results were HP1b chromo inh inconclusive, JMJD2A Tudor inh 25µM*, BAZ2B inh 13µM* and G9a block 11µM*.
`COc1cccc(OCCNC(=O)c2cc(OC)c(OC)c(OC)c2)c1` gave HP1b chromo inh 26%, JMJD2A Tudor inh -14%, BAZ2B inh -1%, Sfp inh 17% and G9a block 20%.
Cc1ccc(NC(=O)COC(=O)C2CCC2)cc1S(=O)(=O)N1CCOCC1 was read as HP1b chromo inh 39% and JMJD2A Tudor inh -3%.
Cc1ccc(-n2c(Cc3cccn3C)nnc2SCC(=O)Nc2ccc3c(c2)OCO3)cc1 was read as HP1b chromo inh inconclusive, JMJD2A Tudor inh 45µM*, BAZ2B inh 45µM*, Sfp inh -2% and G9a block inconclusive.
`Cc1c(Cl)cccc1NC(=O)CCN1C(=O)c2ccccc2Sc2ncccc21` gave HP1b chromo inh -6%, JMJD2A Tudor inh -22%, BAZ2B inh -15% and G9a block -10%[59 µM].
C[C@H](O/N=C1/[C@H]2O[C@@H]2[C@@H](O)[C@H]2[C@H]1CCn1c(=O)n(-c3ccccc3)c(=O)n12)c1cn([C@H](CO)Cc2ccccc2)nn1 was read as Sfp inh 8%.
CCCCCCC/C=C/C1=CC2(C)CC1(C)C(CCCCCCC)CC2=O (stereo not given) was read as Sfp inh -7%.
For O=C(NCC[C@@H]1C[C@@H]2C=C[C@H]1C2)c1cc(COc2ccc(F)cc2F)on1 the results were HP1b chromo inh 61%, JMJD2A Tudor inh 35%, BAZ2B inh 8%, Sfp inh 3% and G9a block 14%.
For CN(Cc1cnn(C)c1)C(=O)CC1C(=O)NCCN1Cc1cccc(Oc2ccccc2)c1 (stereo not given) the results were HP1b chromo inh 8%, JMJD2A Tudor inh -22%, BAZ2B inh -21%, Sfp inh 6% and G9a block 25µM*.
For Cc1ccc(C(=O)N/C(=C\c2sccc2C)C(=O)NCc2ccco2)cc1 the results were HP1b chromo inh 13%, JMJD2A Tudor inh -16%, BAZ2B inh 7%, Sfp inh -5% and G9a block -5%[59 µM].
For O=C(CSc1ccc2c(c1)OCCO2)NCc1ccccc1 the results were HP1b chromo inh 27%, JMJD2A Tudor inh -9%, BAZ2B inh -13%, Sfp inh 3% and G9a block -5%.
Screening CCOc1cc(C2NC(=O)N(C)C(C)=C2[N+](=O)[O-])ccc1OC(C)=O (stereo not given) returned HP1b chromo inh 37%, JMJD2A Tudor inh -12%, BAZ2B inh -8%, Sfp inh -5% and G9a block -29%.
`CCN1/C(=C/c2ccc3ccccc3[n+]2CC)C=Cc2ccccc21` gave HP1b chromo inh 18µM*, JMJD2A Tudor inh 35µM*, BAZ2B inh inconclusive, Sfp inh 50µM* and G9a block 11µM*.
`CCOc1ccc(-c2nnc3sc(COc4ccccc4)nn23)cc1` gave HP1b chromo inh 38%, JMJD2A Tudor inh -11%, BAZ2B inh -5%, Sfp inh 17% and G9a block -40%[12.7 µM].
Screening Cc1ccc(C)c(NC(=O)C2CCN(c3nn4c(=O)cc(C)nc4s3)CC2)c1 returned HP1b chromo inh 33%, JMJD2A Tudor inh -5%, BAZ2B inh 3% and G9a block 30%[59 µM].
`O=C(O)C1Nc2c(O)cccc2C2C=CCC12` (stereo not given) gave HP1b chromo inh 28µM*, JMJD2A Tudor inh 2.5µM*, BAZ2B inh 1.6µM*, Sfp inh -19% and G9a block 10µM*.
OCc1ccccc1OCCCOc1cccc2cccnc12 was read as HP1b chromo inh 10%, JMJD2A Tudor inh -21%, BAZ2B inh -5%, Sfp inh 20% and G9a block 15%.
Screening COc1ccc(C2=NOC(C(=O)Nc3ccc4c(c3)OCO4)C2)cc1OC (stereo not given) returned HP1b chromo inh 17%, JMJD2A Tudor inh -26%, Sfp inh 5% and G9a block 50µM*.
For O=C(Cn1c2[n+](c3ccc(C(F)(F)F)cc31)CCCCC2)Nc1ccccc1 the results were HP1b chromo inh 12%, JMJD2A Tudor inh -6%, BAZ2B inh 0%, Sfp inh inconclusive and G9a block inconclusive.
CCOC(=O)c1ccc(NC(=S)NCCCn2ccnc2)cc1 was read as HP1b chromo inh 38%, JMJD2A Tudor inh -26%, BAZ2B inh 56µM*, Sfp inh 4% and G9a block inconclusive.
